Experimental data as given in PubChem BioAssay (NCATS).
Values joined by “and” are separate entries in the source; they are usually repeats but may differ in a detail not shown here. Equal entries are not always repeated. Records with an inconclusive call do not appear. Where a call stands in place of a potency, no number is given. Unmarked numbers belong to inactive results. Active and inactive are the calls of the source. Calls follow the shape of the dose curve; as a rule, active = well fitted curve in the direction sought with a large enough effect; inconclusive = small, poorly fitted or top-dose-only effect, or another doubt; inactive = no such curve, though single readings can be large; an effect the other way counts as inactive or inconclusive.

Assays:
[1] = Viability qHTS for spleen associated tyrosine kinase inhibitor (SYKi) naive MV4-11 cells (AID 1963823); also: nearly all actives have a fitted effect of over 40% in size; also: potency is read from the fitted curve at half-maximal effect
Summary of the method: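 Cells: MV4-11, SYK inhibitor naive, 500 per well. Treatment: library compounds, 72 hr, 37 C, 5% CO2. Read-out: CellTiter-Glo luminescence after 10 min RT.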

[2] = Viability qHTS for spleen associated tyrosine kinase inhibitor (SYKi) drug resistant MV4-11 cells (AID 1963824); also: nearly all actives have a fitted effect of over 35% in size; also: potency is read from the fitted curve at half-maximal effect
Summary of the method: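 SYK inhibitor-resistant MV4-11 AML cells, 500 per well, added to predispensed compounds and incubated 72 hr at 37 C, 5% CO2. Viability measured by CellTiter-Glo luminescence after 10 min at room temperature.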

[3] = Quantitative highthroughput screen to assess conditional lethalithy of NOMO1 cells grown in RPMI1640 with untreated serum (RPMI+s) (AID 1963876); also: nearly all actives have a fitted effect of over 35% in size; also: potency is read from the fitted curve at half-maximal effect
Summary of the method: (§1)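 Each medium arm—HPLM with 10% dialyzed FBS, or RPMI1640 with 5 mM glucose and 10% untreated or dialyzed FBS—was screened against an 11-point, 3-fold compound titration for 48 h at 37 °C, with CellTiter-Glo luminescence as endpoint.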

[4] = Quantitative highthroughput screen to assess conditional lethalithy of NOMO1 cells grown in RPMI1640 with dialyzed fetal bovine serum (RPMI+ds) (AID 1963877); also: nearly all actives have a fitted effect of over 30% in size; also: potency is read from the fitted curve at half-maximal effect; as to Viability: series mostly up to about 46 µM
Summary of the method: as §1

[5] = Quantitative highthroughput screen to assess conditional lethalithy of NOMO1 cells grown in Human Plasma-Like Medium with dialyzed fetal bovine serum (HPLM+ds) (AID 1963878); also: nearly all actives have a fitted effect of over 35% in size; also: potency is read from the fitted curve at half-maximal effect
Summary of the method: as §1

[6] = Quantitative highthroughput screen to assess conditional lethalithy of P12 Ichikawa cells grown in Human Plasma-Like Medium with dialyzed fetal bovine serum (HPLM+ds) (AID 1963879); details: Potency: viability; also: nearly all actives have a fitted effect of over 35% in size; also: potency is read from the fitted curve at half-maximal effect; as to Viability: series mostly up to about 46 µM
Summary of the method: as §1

[7] = Quantitative highthroughput screen to assess conditional lethalithy of P12 Ichikawa cells grown in RPMI1640 with dialyzed fetal bovine serum (RPMI+ds) (AID 1963880); details: Potency: P12-Ichikawa viability; also: nearly all actives have a fitted effect of over 35% in size; also: potency is read from the fitted curve at half-maximal effect
Summary of the method: as §1

[8] = Quantitative highthroughput screen to assess conditional lethalithy of P12 Ichikawa cells grown in RPMI1640 with untreated serum (RPMI+s) (AID 1963881); details: Potency: viability; also: nearly all actives have a fitted effect of over 35% in size; also: potency is read from the fitted curve at half-maximal effect; as to Viability: series mostly up to about 46 µM
Summary of the method: as §1

[9] = Quantitative highthroughput screen to assess conditional lethalithy of SEM cells grown in Human Plasma-Like Medium with dialyzed fetal bovine serum (HPLM+ds) (AID 1963882); also: nearly all actives have a fitted effect of over 35% in size; also: potency is read from the fitted curve at half-maximal effect; as to Viability: series mostly up to about 46 µM
Summary of the method: as §1

[10] = Quantitative highthroughput screen to assess conditional lethalithy of SEM cells grown in RPMI1640 with unreated serum (RPMI+s) (AID 1963883); also: nearly all actives have a fitted effect of over 35% in size; also: potency is read from the fitted curve at half-maximal effect
Summary of the method: as §1

[11] = Quantitative highthroughput screen to assess conditional lethalithy of SEM cells grown in RPMI1640 with dialyzed fetal bovine serum (RPMI+ds) (AID 1963884); also: nearly all actives have a fitted effect of over 35% in size; also: potency is read from the fitted curve at half-maximal effect; as to Viability: series mostly up to about 46 µM
Summary of the method: as §1

[12] = Cellular viability qHTS for adrenocortical cancer (ACC) cell line SW-13 (AID 1963989); details: SW-13 ACC cells viability, CellTiter-Glo, 48 h; activity (max response): active compounds read low;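 also: cells grown in serum-free medium with ITS supplement; nearly all actives have a fitted effect of over 65% in size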
Summary of the method: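 Viability was read as CellTiter-Glo luminescence after 48 h compound treatment (up to 46 uM final) of SW-13 cells grown serum-free; titration curves were fit with a four-parameter logistic model to give IC50 and efficacy.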

[13] = Cellular viability qHTS for adrenocortical cancer (ACC) cell line NCI-H295R (AID 1963990); also: nearly all actives have a fitted effect of over 60% in size; also: potency is read from the fitted curve at half-maximal effect
Summary of the method: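 CellTiter-Glo ATP luminescence, read 48 h after compound addition, measured viability of NCI-H295R adrenocortical cells grown serum-free with ITS. Final concentrations spanned up to 46 uM. Data normalized to DMSO and doxorubicin, fitted for IC50 and maximal response.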

| Structure (SMILES) | Potency [1] | Potency [2] | Potency [3] | Potency [4] | Potency [5] | Potency [6] | Potency [7] | Potency [8] | Potency [9] | Potency [10] | Potency [11] | activity (max response) [12] [%] | Potency [13] | viability (% of control) [1] | viability, % of control [2] | activity change, negative = viability loss [13] |
| --- | --- | --- | --- | --- | --- | --- | --- | --- | --- | --- | --- | --- | --- | --- | --- | --- |
| CN1CC(=O)NC1=NC(=O)Nc1cccc(Cl)c1 | inactive | inactive | inactive | inactive | inactive | inactive | inactive | inactive | inactive | inactive | inactive | -5.87 | inactive | – | – | – |
| Cn1cc(C[C@@H](N)C(=O)O)c2ccccc21 | – | – | inactive | inactive | inactive | inactive | inactive | inactive | inactive | inactive | inactive | -6.77 | – | 69.9% [at 9.25 µM] | 75.4% [at 9.25 µM] | -13.9% [at 9.17 µM] |
| O=S(=O)(O)CCSSCCS(=O)(=O)O | inactive | inactive | inactive | inactive | inactive | inactive | inactive | inactive | inactive | inactive | inactive | 0.678 | inactive | – | – | – |
| Nc1ncnc2nc(-c3ccc(N4CCOCC4)nc3)cc(-c3cccc(Br)c3)c12 | 4.68 µM (active) | 8.33 µM (active) | inactive | inactive | inactive | inactive | inactive | inactive | inactive | – | inactive | -17.8 | – | – | – | – |
| Cc1nc(N)ncc1-c1nc(N2CCOCC2)c2sc(C(C)(C)O)cc2n1 | 2.59 µM (active) and 3.32 µM (active) | 3.66 µM (active) and 5.9 µM (active) | 209 nM (active) | 332 nM (active) | 37.2 nM (active) | 83.3 nM (active) | 372 nM (active) | 372 nM (active) | 148 nM (active) | 33.2 nM (active) | 74.3 nM (active) | – | 2240 nM (active) | – | – | – |
